# Measurements from the supplement of paper PMC6555819.
# How the values were obtained:
# Experiment in all cases: PBM binding z-score (relative to random genomic background probes); higher = stronger binding; sequences stand for … in GC…GCGATTGACAGCGTAGAATGAAGG
# [1] = system: PPARg:RXRa DBDmut IVT, anti-RXR (DBD mutation: RXRa K156A/R161A, NR concentration 270 nM, RXRa partner concentration 90 nM)
# Outline: (§1)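 Custom Agilent 4×180K protein-binding microarrays carried double-stranded probes. Their 34-nt variable regions held direct-repeat seeds, single-nucleotide variants, half-site ablations and random human genomic background sequences. Arrays were incubated 1 h with ligand-free nuclear receptor dimers in PBS pH 7.4, 2% milk, 0.02% Triton X-100, 1 mM DTT, 0.2 mg/mL BSA and 0.4 mg/ml salmon testes DNA. Antibodies against each partner (one per run) detected binding, and scanned fluorescence was regression-normalized. Binding z-scores use random background probes as reference.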
# [2] = system: PPARg:RXRa IVT, anti-PPARg (NR concentration 270 nM, RXRa partner concentration 90 nM)
# Outline: as §1
# [3] = system: PPARg DBDmut:RXRa IVT, anti-PPARg (DBD mutation: PPARg1 K132A/R137A, NR concentration 270 nM, RXRa partner concentration 90 nM)
# Outline: as §1
# [4] = system: PPARg DBDmut IVT, anti-PPARg (DBD mutation: PPARg1 K132A/R137A, NR concentration 270 nM)
# Outline: as §1
# [5] = system: PPARg homodimer (NR concentration 180 nM)
# Outline: as §1
# [6] = system: PXR:RXRa (NR concentration 270 nM, RXRa partner concentration 90 nM)
# Outline: as §1
# [7] = system: PXR homodimer (NR concentration 270 nM)
# Outline: as §1
# [8] = system: RARa:RXR (NR concentration 270 nM, RXRa partner concentration 90 nM)
# Outline: as §1
# [9] = system: RARa homodimer (NR concentration 270 nM)
# Outline: as §1
# [10] = system: RARb:RXRa (NR concentration 270 nM, RXRa partner concentration 90 nM)
# Outline: as §1
# [11] = system: RARb homodimer (NR concentration 270 nM)
# Outline: as §1
# [12] = system: RARg:RXRa (NR concentration 270 nM, RXRa partner concentration 90 nM)
# Outline: as §1
# [13] = system: RARg homodimer (NR concentration 270 nM)
# Outline: as §1
# [14] = system: RXRa DBDmut IVT, anti-RXR (DBD mutation: RXRa K156A/R161A, NR concentration 90 nM)
# Outline: as §1
# [15] = system: RXRa homodimer (NR concentration 180 nM)
# Outline: as §1
# [16] = system: THRa:RXRa (NR concentration 90 nM, RXRa partner concentration 90 nM)
# Outline: as §1
# [17] = system: THRa homodimer (NR concentration 90 nM)
# Outline: as §1
# [18] = system: VDR homodimer (NR concentration 270 nM)
# Outline: as §1
Sequence,PBM binding z-score [1],PBM binding z-score [2],PBM binding z-score [3],PBM binding z-score [4],PBM binding z-score [5],PBM binding z-score [6],PBM binding z-score [7],PBM binding z-score [8],PBM binding z-score [9],PBM binding z-score [10],PBM binding z-score [11],PBM binding z-score [12],PBM binding z-score [13],PBM binding z-score [14],PBM binding z-score [15],PBM binding z-score [16],PBM binding z-score [17],PBM binding z-score [18]
TTACCAAGGTGAACTGAGGTCGTTGATCCAACTC,2.89,3.47,0.972,0.996,1.32,6.12,1.94,3.7,-0.75,2.43,2.38,2.52,1.54,1.71,2.63,4.93,3.07,3.63
CAAACTAGGTCACGAAAGGTCAAAGTTGAATGAC,8.71,9.01,2.54,2,4.96,6.9,3.33,7.79,4.38,5.45,6.02,8.01,8.58,2.59,8.85,5.01,2.88,3.89
TAGCCTAGGTCATTCAGGGGCTAGTATAGAAAGC,1.49,2.56,-0.0413,0.573,1.3,2.36,-0.268,2.79,-0.106,3.76,2.84,4.98,4.16,1.94,2.89,3.74,0.0111,0.805
CCTTACGGGTCAAGGTTATACCACGGGTGGTACG,1.19,3.53,-0.379,-0.205,3.33,3.49,0.498,4.11,1.71,4.21,3.44,4.96,4.75,0.758,5.09,2.97,0.619,1.65
TCTGCTAGGTCAACGATGGTCAGCGAATCTGCTA,4.02,4.01,0.33,-0.3,0.458,1.44,-0.999,2.26,-0.808,4.11,3.42,4.03,4.75,0.927,2.57,3.15,0.707,-0.22
GATACAGGGTCAAGGCCAGAGTACGCGTATTGAT,2.82,3.95,1.08,0.22,1.95,3.88,0.227,4.46,0.587,4.44,3.46,5.41,4.92,2.66,5.69,3.52,1.35,2.91
CCTACTGGGCCACGAAAGGTGATTGATTCAGTGA,5.14,5.37,-0.117,-0.709,0.352,0.0244,-0.433,0.698,-0.285,0.929,1.02,0.589,0.505,-0.663,0.207,1.41,-0.377,-0.289
TAGCCTAGGTCATTGTGCCAGTATAGTACGCATC,2.37,3.23,-0.0725,0.703,0.97,1.47,0.0622,1.89,-0.0989,3.44,2.7,3.4,3.77,1.9,2.17,2.61,1.03,1.2
AGTCAAAGTTCAGGACGAGATAACGTAAAGCACG,-0.425,1.35,0.702,0.865,1.35,1.99,0.795,1.85,1.11,4.1,2.69,3.84,4.59,2.82,2.8,1.76,0.431,1.95
CATACACGGTCAGCTAGGCCAGAGTAGGGACGGC,-0.275,0.556,0.102,0.44,0.0796,-0.388,-0.264,-0.295,0.385,2.49,1.5,1.24,2.04,-0.438,0.355,0.226,-0.129,-0.286
TATACAGGATCAAAGGCCAGAGTACGAATGTCGA,0.256,1.03,0.156,0.991,1.27,0.0724,0.338,0.0923,0.389,0.997,0.878,0.959,1.02,-0.32,0.857,-0.0517,-0.472,0.376
CGTCAAAGTTCATGGTAACGTAACAGAAAGCAGC,0.9,2.06,1.17,1.03,3.91,4.52,2.84,3.68,1.6,5,4.04,5.3,5.92,4.79,4.53,1.98,-0.212,4.64
CGCACTAGGTCATTGACAGGACAGTGAATAGTAA,8.05,8.26,3.67,3.71,2.42,1.82,0.54,2.55,0.834,3.81,2.68,4.77,4.46,2.35,2.57,2.91,1.16,1.54
GATACAGGGTCATCTAGAGGCCAGAGTATGGAAA,1.93,3.6,0.707,0.0112,3.91,4.97,0.378,6.28,0.58,4.48,3.71,7.56,5.37,3.39,6.6,3.76,0.837,2.85
CGTCCAAGGTCAGAGAGGTCAGTGTATGCCGAGT,2.75,3.39,-0.0469,0.446,3.62,5.92,12.1,5.19,1.5,5.16,5.2,6.1,6.77,3.28,5.29,4.14,3,5.78
